Source: PubChem BioAssay (NCATS)
Inconclusive results are not listed. Where a call stands in place of a potency, no number is given. Calls of active or inactive are those of the source. Calls follow the shape of the dose curve; as a rule, active = well fitted curve in the direction sought with a large enough effect; inconclusive = small, poorly fitted or top-dose-only effect, or another doubt; inactive = no such curve, though single readings can be large; an effect the other way counts as inactive or inconclusive.

Experiment: qHTS of pediatric cancer cell lines to identify multiple opportunities for drug repurposing: Primary screen for SK-N-MC cells (AID 1347093); also: potency is read from the fitted curve at half-maximal effect
Settings: SK-N-MC viability, CellTiter-Glo luminescence, 48 h; series mostly up to 46 µM
Procedure, shortened: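 Metabolically active cells were quantified by ATP-dependent luminescence (CellTiter-Glo, 15 min at room temperature) following 48 h treatment. Cells had been plated at 500-1,000 per well and settled for 5 h beforehand.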

SMILES	Potency
C[C@H]1O[C@@H](O[C@H]2[C@@H](O)C[C@H](O[C@H]3[C@@H](O)C[C@H](O[C@H]4CC[C@@]5(C)[C@H](CC[C@@H]6[C@@H]5CC[C@]5(C)[C@@H](C7=CC(=O)OC7)CC[C@]65O)C4)O[C@@H]3C)O[C@@H]2C)C[C@H](O)[C@@H]1O	5.3 nM (active)
CC(C)CC(N(C)C)C1(c2ccc(Cl)cc2)CCC1 (stereo not drawn)	inactive
CCOC(=O)C1(c2ccccc2)CCN(CCC(C#N)(c2ccccc2)c2ccccc2)CC1	4730 nM (active)
Cc1sc2c(c1C)C(c1ccc(Cl)cc1)=N[C@@H](CC(=O)OC(C)(C)C)c1nnc(C)n1-2	118 nM (active)
C[C@@H]1[C@@H](CC(C[C@H]2O[C@@H]3O[C@]4(C)CC[C@@H]5[C@H](C)CC[C@@H]([C@H]2C)[C@@]35OO4)C[S+](=O)([O-])c2ccc(COC(=O)N(C)C)cc2)O[C@@H]2O[C@]3(C)CC[C@H]4[C@H](C)CC[C@@H]1[C@@]24OO3 (stereo partly drawn)	372 nM (active)
CCN(CC)CCN1C(=O)CN=C(c2ccccc2F)c2cc(Cl)ccc21	inactive
CNC(=O)N1N=C(c2ccc(N)cc2)c2cc3c(cc2CC1C)OCO3 (stereo not drawn)	9350 nM (active)
CN(C)CCN(C)CCc1ccc(Cl)c(Cl)c1	14800 nM (active)
C[C@@H]1[C@@H](C(=O)C[C@H]2O[C@@H]3O[C@]4(C)CC[C@@H]5[C@H](C)CC[C@@H]([C@H]2C)[C@@]35OO4)O[C@@H]2O[C@]3(C)CC[C@H]4[C@H](C)CC[C@@H]1[C@@]24OO3	372 nM (active)

Experiment: qHTS of pediatric cancer cell lines to identify multiple opportunities for drug repurposing: Primary screen for NB-EBc1 cells (AID 1347095); also: potency is read from the fitted curve at half-maximal effect
Settings: NB-EBc1 neuroblastoma viability, CellTiter-Glo luminescence, 48 h; series mostly up to 46 µM
Procedure, shortened: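 500-1,000 cells/well; 5 h pre-incubation 37 °C/5% CO2; compound pinned; 48 h; CellTiter-Glo, 15 min RT; luminescence. MIPE 11-pt from 0.78 nM, NPC 8-pt from 0.59 nM final. Bortezomib 2.3 µM final as positive control.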

SMILES	Potency
Cc1sc2c(c1C)C(c1ccc(Cl)cc1)=N[C@@H](CC(=O)OC(C)(C)C)c1nnc(C)n1-2	4180 nM (active)
CCN(CC)CCN1C(=O)CN=C(c2ccccc2F)c2cc(Cl)ccc21	inactive
CN(C)CCN(C)CCc1ccc(Cl)c(Cl)c1	inactive
C[C@@H]1[C@@H](C(=O)C[C@H]2O[C@@H]3O[C@]4(C)CC[C@@H]5[C@H](C)CC[C@@H]([C@H]2C)[C@@]35OO4)O[C@@H]2O[C@]3(C)CC[C@H]4[C@H](C)CC[C@@H]1[C@@]24OO3	469 nM (active)

Experiment: qHTS of pediatric cancer cell lines to identify multiple opportunities for drug repurposing: Primary screen for U-2 OS cells (AID 1347096); also: nearly all actives have a fitted effect of over 50% in size
Settings: U-2 OS viability, CellTiter-Glo luminescence, 48 h; series mostly up to 46 µM
Procedure, shortened: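 Cells (500-1,000/well) rested 5 h, then received compounds for 48 h; metabolically active cells were measured by CellTiter-Glo luminescence. Final concentrations spanned up to 46 µM (MIPE, 11-point) or 0.59 nM-46 µM (NPC, 8-point) in primary screens, 11-point in follow-ups.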

SMILES	Potency
CC(C)CC(N(C)C)C1(c2ccc(Cl)cc2)CCC1 (stereo not drawn)	inactive
CCC(=O)C(CC(C)N(C)C)(c1ccccc1)c1ccccc1 (stereo not drawn)	inactive
CCOC(=O)C1(c2ccccc2)CCN(CCC(C#N)(c2ccccc2)c2ccccc2)CC1	inactive
COc1ccc(Cc2nccc3cc(OC)c(OC)cc23)cc1OC	inactive
Cn1cc(C2=C(c3cn(C4CCN(Cc5ccccn5)CC4)c4ccccc34)C(=O)NC2=O)c2ccccc21	inactive
C[C@@H]1[C@@H](CC(C[C@H]2O[C@@H]3O[C@]4(C)CC[C@@H]5[C@H](C)CC[C@@H]([C@H]2C)[C@@]35OO4)C[S+](=O)([O-])c2ccc(COC(=O)N(C)C)cc2)O[C@@H]2O[C@]3(C)CC[C@H]4[C@H](C)CC[C@@H]1[C@@]24OO3 (stereo partly drawn)	inactive
CCN(CC)CCN1C(=O)CN=C(c2ccccc2F)c2cc(Cl)ccc21	inactive
CNC(=O)N1N=C(c2ccc(N)cc2)c2cc3c(cc2CC1C)OCO3 (stereo not drawn)	inactive
CN(C)CCN(C)CCc1ccc(Cl)c(Cl)c1	inactive
C[C@@H]1[C@@H](C(=O)C[C@H]2O[C@@H]3O[C@]4(C)CC[C@@H]5[C@H](C)CC[C@@H]([C@H]2C)[C@@]35OO4)O[C@@H]2O[C@]3(C)CC[C@H]4[C@H](C)CC[C@@H]1[C@@]24OO3	inactive
